Data: PubChem BioAssay AID1159580 (chemical genetic matrix, 2015)
The whole screen tested about 5,500 compounds, of which about 2,000 (36%) were called active. Not shown: some 18% with an inconclusive outcome. Rule as the data show it: active = normalized growth mostly below about 0.91 (no sharp cut-off); inconclusive = no clear call, values can overlap the other calls; inactive = mostly above about 0.92. The list shows a part of the results.

Experiment: chemical genetic growth profiling, strain panel (AID 1159580);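 also: tested at 20 µM; growth read once vehicle control cultures reached saturation at 30 °C; 1 = growth at the plate median or of vehicle wells; lower values mean less growth of the strain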
Conditions: growth OD

Measured: normalized growth

CCS(=O)(=O)CCn1c([N+](=O)[O-])cnc1C
inactive: S. cerevisiae deletion strains, locus YJR075W, strain HOC1, hits give low values 0.981 | S. cerevisiae deletion strains, locus YKL009W, strain mrt4, hits give low values 1.04 | S. cerevisiae deletion strains, locus YKL068W, hits give low values 1.02 | S. cerevisiae deletion strains, locus YKL085W, strain MDH1 (second series), hits give low values 1.04 | S. cerevisiae deletion strains, locus YKL085W, strain MDH1, hits give low values 1.04 | S. cerevisiae deletion strains, locus YKL160W, strain elf1, hits give low values 1.03 | S. cerevisiae deletion strains, locus YKL190W, strain CNB1, hits give low values 1.01 | S. cerevisiae deletion strains, locus YKR001C, strain vps1, hits give low values 1.03 | S. cerevisiae deletion strains, locus YKR026C, strain gcn3, hits give low values 0.984 | S. cerevisiae deletion strains, locus YKR091W, strain srl3, hits give low values 0.999 | S. cerevisiae deletion strains, locus YLL001W, strain dnm1, hits give low values 0.993 | S. cerevisiae deletion strains, locus YLL026W, hits give low values 1.01 | S. cerevisiae deletion strains, locus YLL041C, strain sdh2, hits give low values 0.993 | S. cerevisiae deletion strains, locus YLR027C, strain aat2, hits give low values 0.997 | S. cerevisiae deletion strains, locus YLR039C, strain RIC1, hits give low values 1.07 | S. cerevisiae deletion strains, locus YLR058C, strain SHM2, hits give low values 1.01 | S. cerevisiae deletion strains, locus YLR102C, strain apc9, hits give low values 1.01 | S. cerevisiae deletion strains, locus YLR113W, strain HOG1, hits give low values 0.938 | S. cerevisiae deletion strains, locus YLR221C, strain rsa3, hits give low values 0.989 | S. cerevisiae deletion strains, locus YLR258W, strain gsy2, hits give low values 1.01 | S. cerevisiae deletion strains, locus YLR262C, strain YPT6 (second series), hits give low values 0.967 | S. cerevisiae deletion strains, locus YLR262C, strain YPT6, hits give low values 1.1 | S. cerevisiae deletion strains, locus YLR268W, strain sec22, hits give low values 1.01 | S. cerevisiae deletion strains, locus YLR320W, strain mms22, hits give low values 0.972 | S. cerevisiae deletion strains, locus YLR330W, strain CHS5, hits give low values 1.01 | S. cerevisiae deletion strains, locus YLR342W, strain FKS1 (second series), hits give low values 1.06 | S. cerevisiae deletion strains, locus YLR342W, strain FKS1, hits give low values 1.02 | S. cerevisiae deletion strains, locus YLR357W, strain rsc2, hits give low values 0.999 | S. cerevisiae deletion strains, locus YLR370C, strain arc18, hits give low values 1 | S. cerevisiae deletion strains, locus YLR371W, strain rom2, hits give low values 1.01 | S. cerevisiae deletion strains, locus YLR384C, strain iki3, hits give low values 1.01 | S. cerevisiae deletion strains, locus YLR418C, strain cdc73, hits give low values 1.03 | S. cerevisiae deletion strains, locus YML016C, strain PPZ1, hits give low values 1.01 | S. cerevisiae deletion strains, locus YML032C, strain rad52, hits give low values 1.03 | S. cerevisiae deletion strains, locus YML120C, strain ndi1, hits give low values 1 | S. cerevisiae deletion strains, locus YML124C, strain tub3, hits give low values 1 | S. cerevisiae deletion strains, locus YMR058W, strain fet3, hits give low values 1 | S. cerevisiae deletion strains, locus YMR078C, strain ctf18, hits give low values 1.01 | S. cerevisiae deletion strains, locus YMR125W, strain sto1, hits give low values 0.976 | S. cerevisiae deletion strains, locus YMR129W, hits give low values 0.98 | S. cerevisiae deletion strains, locus YMR205C, strain PFK2, hits give low values 0.988 | S. cerevisiae deletion strains, locus YMR223W, strain ubp8, hits give low values 1.04 | S. cerevisiae deletion strains, locus YMR231W, strain pep5, hits give low values 0.991 | S. cerevisiae deletion strains, locus YMR263W, strain SAP30, hits give low values 1.02 | S. cerevisiae deletion strains, locus YMR307W, strain GAS1, hits give low values 1.21 | S. cerevisiae deletion strains, locus YNL067W, strain RPL9B, hits give low values 1.02 | S. cerevisiae deletion strains, locus YNL071W, strain lat1, hits give low values 0.982 | S. cerevisiae deletion strains, locus YNL128W, strain TEP1, hits give low values 1.02 | S. cerevisiae deletion strains, locus YNL153C, strain GIM3, hits give low values 1.01 | S. cerevisiae deletion strains, locus YNL183C, strain NPR1, hits give low values 0.915 | S. cerevisiae deletion strains, locus YNL209W, strain ssb2, hits give low values 0.987 | S. cerevisiae deletion strains, locus YNL233W, strain BNI4, hits give low values 1.02 | S. cerevisiae deletion strains, locus YNL248C, strain rpa49, hits give low values 1.01 | S. cerevisiae deletion strains, locus YNL250W, strain rad50, hits give low values 1.02 | S. cerevisiae deletion strains, locus YNL271C, strain bni1, hits give low values 1.02 | S. cerevisiae deletion strains, locus YNL298W, strain CLA4, hits give low values 1.03 | S. cerevisiae deletion strains, locus YNL307C, strain MCK1, hits give low values 1.05 | S. cerevisiae deletion strains, locus YNL322C, strain KRE1 (second series), hits give low values 1.01 | S. cerevisiae deletion strains, locus YNL322C, strain KRE1, hits give low values 1.01 | S. cerevisiae deletion strains, locus YNR049C, strain mso1, hits give low values 0.997 | S. cerevisiae deletion strains, locus YNR052C, strain pop2, hits give low values 1.01 | S. cerevisiae deletion strains, locus YOL006C, strain TOP1, hits give low values 1.04 | S. cerevisiae deletion strains, locus YOL012C, strain htz1 0.976 | S. cerevisiae deletion strains, locus YOL147C, strain pex11, hits give low values 1 | S. cerevisiae deletion strains, locus YOR001W, strain rrp6, hits give low values 0.971 | S. cerevisiae deletion strains, locus YOR061W, strain CKA2, hits give low values 1.01 | S. cerevisiae deletion strains, locus YOR069W, strain VPS5, hits give low values 1 | S. cerevisiae deletion strains, locus YOR070C, strain gyp1, hits give low values 1.01 | S. cerevisiae deletion strains, locus YOR080W, strain dia2, hits give low values 1.01 | S. cerevisiae deletion strains, locus YOR083W, strain WHI5, hits give low values 1 | S. cerevisiae deletion strains, locus YOR106W, strain vam3, hits give low values 1.02 | S. cerevisiae deletion strains, locus YOR136W, strain idh2, hits give low values 1.02 | S. cerevisiae deletion strains, locus YOR144C, strain elg1, hits give low values 1.01 | S. cerevisiae deletion strains, locus YOR184W, strain ser1, hits give low values 1.07 | S. cerevisiae deletion strains, locus YOR231W, strain MKK1, hits give low values 0.962 | S. cerevisiae deletion strains, locus YOR265W, strain rbl2, hits give low values 0.994 | S. cerevisiae deletion strains, locus YOR270C, strain vph1, hits give low values 0.977 | S. cerevisiae deletion strains, locus YOR290C, strain snf2, hits give low values 1.02 | S. cerevisiae deletion strains, locus YOR316C, strain cot1, hits give low values 1.02 | S. cerevisiae deletion strains, locus YPL051W, strain arl3, hits give low values 1.03 | S. cerevisiae deletion strains, locus YPL055C, strain LGE1, hits give low values 1.06 | S. cerevisiae deletion strains, locus YPL078C, strain atp4, hits give low values 1.01 | S. cerevisiae deletion strains, locus YPL106C, strain sse1, hits give low values 0.994 | S. cerevisiae deletion strains, locus YPL240C, strain hsp82, hits give low values 0.991 | S. cerevisiae deletion strains, locus YPL241C, strain CIN2, hits give low values 1.01 | S. cerevisiae deletion strains, locus YPL256C, strain CLN2, hits give low values 0.973 | S. cerevisiae deletion strains, locus YPR119W, strain clb2, hits give low values 1 | S. cerevisiae deletion strains, locus YPR141C, strain kar3, hits give low values 1.02 | S. cerevisiae deletion strains, locus YPR163C, strain tif3, hits give low values 1.01 | S. cerevisiae deletion strains, locus YPR167C, strain met16, hits give low values 1.02 | S. cerevisiae deletion strains, strain wtn01, hits give low values 1 | S. cerevisiae strains, strain wild type, hits give low values 1.05
